{"source": "PubChem BioAssay (Tox21)", "note": "The source made the active and inactive calls. A call without a number means that no potency is given here. Calls follow the shape of the full dose curve."}
{"molecular_target": "Gonadotropin-releasing hormone receptor (Homo sapiens) (UniProt P30968)", "sequence (P30968 whole entry, looked up)": "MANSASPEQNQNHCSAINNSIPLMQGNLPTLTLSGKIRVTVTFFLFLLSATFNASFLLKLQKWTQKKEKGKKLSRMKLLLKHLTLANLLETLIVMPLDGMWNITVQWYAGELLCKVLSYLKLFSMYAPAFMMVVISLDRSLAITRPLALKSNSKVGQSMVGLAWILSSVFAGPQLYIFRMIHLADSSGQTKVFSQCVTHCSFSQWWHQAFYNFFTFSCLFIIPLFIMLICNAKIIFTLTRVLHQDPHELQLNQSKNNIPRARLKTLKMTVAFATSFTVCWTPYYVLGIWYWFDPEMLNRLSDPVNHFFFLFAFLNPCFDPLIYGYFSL", "test": "Human gonadotropin-releasing hormone receptor (GnRHR) small molecule agonists, calcium flux assay in GnRHR-HEK293 cells (AID 1920063); also: nearly all actives have a fitted effect of over 35% in size", "conditions": "calcium flux fluorescence, agonist mode; series mostly up to 57.6 µM; activity change: at the top concentration", "from_the_text": "National Center for Advancing Translational Sciences [NCATS]\nDivision of Preclinical Innovation [DPI]\nU.S. Environmental Protection Agency [EPA]\nNational Institutes of Environmental Health Sciences [NIEHS]\nNational Toxicology Program [NTP]\nU.S. Food and Drug Administration [FDA]\nGonadotropin-releasing hormone receptor (GnRHR) is a G-protein-coupled receptor (GPCR) and acts (through phospholipase C) to increase intracellular inositol trisphosphate and then release intracellular calcium stores. Cell-based GnRHR-Hek293 calcium influx assay is using HEK293 cells that have been genetically engineered to express the human GnRHR, which activity can be measured by calcium signaling. A compound/drug can activate (agonist) GnRHR that can be monitored by levels of intracellular calcium.\nGnRHR-HEK293 cells developed by Codex Corp contain human GnRHR reporter gene, which was stably integrated into HEK 293 cells. The compound activation can be detected by fluorescence intensity via calcium flux assay. This cell line has been used to screen the Tox21 10K compound library to identify GnRHR agonists.\nGnRHR-Hek293 cells were dispensed at 1500cells/4uL/well in 1536-well black wall/clear bottom plates using a multidrop dispenser. After the assay plates were incubated at a 37 C/5% CO2 incubator for 18 hours, 4 uL of Calcium Dye Solution was added to each well. The plates were incubated at 37 C for 1 hour. For agonist mode, 23 nL of compounds dissolved in DMSO, positive controls or DMSO only was transferred to the assay plate by a pin tool station. The fluorescence intensity in the plates was measured using FDSS 7000EX kinetic plate reader with a filter set of Ex/Em=480/540 for 3 min at 1 sec intervals. Each test compound was measured at 15 concentrations and in triplicates."}
{"smiles": "COc1ccccc1OC", "activity change": "0.499% (inactive)"}
{"smiles": "CCBr", "activity change": "-1.6% (inactive)"}
{"smiles": "Nc1cccc(Cl)c1", "Potency": "inactive"}
{"smiles": "CCCCCCCCCCCCCCCl", "activity change": "2.03% (inactive)"}
{"smiles": "Nc1ccc(-c2ccc(N)c(Cl)c2)cc1Cl", "Potency": "inactive"}
{"smiles": "O=C(Cl)C(Cl)Cl", "activity change": "1.63% (inactive)"}
{"smiles": "COc1ccc2c3c1O[C@H]1[C@H](O)CC[C@H]4[C@@H](C2)N(C)CC[C@@]341", "activity change": "1.14% (inactive)"}
{"smiles": "O=C(NCc1cccnc1)Nc1ccc([N+](=O)[O-])cc1", "activity change": "-1.07% (inactive)"}
{"smiles": "COc1ccc2c(c1OC)C(=O)O[C@@H]2[C@H]1c2cc3c(cc2CCN1C)OCO3", "activity change": "3.89% (inactive)"}
{"smiles": "CCCCOC(=O)c1ccccc1C(=O)O", "activity change": "-0.42% (inactive)"}
{"smiles": "C[C@H]1C(=O)O[C@@H]2CCN3CC=C(COC(=O)[C@](C)(O)[C@]1(C)O)[C@H]23", "Potency": "inactive"}
{"smiles": "C=CC(=O)NC(C)(C)CC(C)=O", "activity change": "-0.574% (inactive)"}
{"smiles": "c1cc2c(c(N3CCNCC3)c1)OCCO2", "activity change": "3.15% [at 26.4 µM, hits give high values] (inactive)"}
{"smiles": "CCOC(=O)c1ccccc1S(=O)(=O)NC(=O)Nc1nc(Cl)cc(OC)n1", "activity change": "-1.61% (inactive)"}
{"smiles": "OCCOc1ccccc1", "Potency": "inactive"}
{"smiles": "Cc1ccc(N=C=O)cc1N=C=O", "Potency": "inactive"}
{"smiles": "N#Cc1ccncc1", "activity change": "-0.0866% (inactive)"}
{"smiles": "O=C([O-])c1ccccn1.O=C([O-])c1ccccn1.O=C([O-])c1ccccn1.[Cr+3]", "activity change": "-0.239% (inactive)"}
{"smiles": "CCCCC(CC)COC(=O)c1c(Br)c(Br)c(Br)c(Br)c1C(=O)OCC(CC)CCCC", "note": "(stereo not given)", "activity change": "1.72% [at 26.4 µM, hits give high values] (inactive)"}
{"smiles": "Clc1ccc(C(c2ccc(Cl)cc2)C(Cl)Cl)cc1", "Potency": "inactive"}
{"smiles": "Cc1ccc(CCl)cc1", "activity change": "-1.12% (inactive)"}
{"smiles": "ClC1=C(Cl)C2(Cl)C3C(Cl)C=CC3C1(Cl)C2(Cl)Cl", "note": "(stereo not given)", "activity change": "4.59% (inactive)"}
{"smiles": "Cc1cc(-c2ccc(N)c(C)c2)ccc1N", "Potency": "inactive"}
{"smiles": "OCC1CO1", "note": "(stereo not given)", "Potency": "inactive"}
{"smiles": "CC(C)Nc1ccc(Nc2ccccc2)cc1", "Potency": "inactive"}
{"smiles": "COC(=O)c1ccccc1N", "Potency": "inactive"}
{"smiles": "O=P1(NCCCl)OCCCN1CCCl", "note": "(stereo not given)", "Potency": "inactive"}
{"smiles": "CCNc1nc(Cl)nc(NCC)n1", "Potency": "inactive"}
{"smiles": "Cn1cc(-c2ccccc2)c(=O)c(-c2cccc(C(F)(F)F)c2)c1", "Potency": "inactive"}
{"smiles": "CC(=O)/C=C/c1ccccc1", "Potency": "inactive"}
{"smiles": "Nc1nc(N)nc(NC2CC2)n1", "Potency": "inactive"}
{"smiles": "O=C(Cl)OCCOCCOC(=O)Cl", "activity change": "-0.173% (inactive)"}
{"smiles": "Nc1nc(=S)[nH][nH]1", "activity change": "0.154% (inactive)"}
{"smiles": "Cc1ccccc1N", "Potency": "inactive"}
{"smiles": "CN(C)c1ccc(C(=O)c2ccc(N(C)C)cc2)cc1", "Potency": "inactive"}
{"smiles": "COC(=O)[C@@H](N)CCCN/C(N)=N/[N+](=O)[O-]", "activity change": "-1.29% [at 26.4 µM, hits give high values] (inactive)"}
{"smiles": "CNC(=O)Oc1cccc2c1OC(C)(C)C2", "Potency": "inactive"}
{"smiles": "O=[N+]([O-])c1ccc(Cl)cc1", "Potency": "inactive"}
{"smiles": "Cc1ccccc1O", "Potency": "inactive"}
{"smiles": "Cc1cc(Cl)ccc1OCC(=O)O", "Potency": "inactive"}
